# Records with an inconclusive call do not appear. A call without a number means that no potency is given here. Active and inactive are the calls of the source. Unless noted, calls come from the whole dose curve; as a rule, active = well fitted curve in the direction sought with a large enough effect; inconclusive = small, poorly fitted or top-dose-only effect, or another doubt; inactive = no such curve, though single readings can be large; an effect the other way counts as inactive or inconclusive.
# Experiments:
# [1] = qHTS assay for measurement of the activity of small molecule inhibitors on Zika virus induced Caspase-3 activity in human iPSC derived neural progenitor cells (hNPCs) (AID 1224857); note: nearly all actives have a fitted effect of over 65% in size
# How it was run: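 Values are percent inhibition of virus-induced caspase-3/7 signal, scaled between uninfected cells and ZIKV-infected cells. Infection used 2 FFU/cell for 6 h after 1 h compound exposure.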
# [2] = qHTS assay for measurement of the activity of small molecule inhibitors on Zika virus induced Caspase-3 activity in human astrocytoma cells (AID 1224859)
# How it was run: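 Compound added 1 h pre-infection; ZIKV 2 FFU/cell on SNB-19 cells, 6 h, 37 C/5% CO2. Caspase-Glo 3/7 luminescence; values as % inhibition of ZIKV-induced caspase activity.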
# [3] = qHTS assay to identify small molecule inhibitors of chordoma cells - UCH-1 (AID 1259355); note: nearly all actives have a fitted effect of over 55% in size; note: potency is the fitted concentration of half-maximal effect; series mostly up to about 46 µM
# How it was run: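 Luminescent ATP read-out (CellTiter-Glo, 30min at room temperature) measured viability of UCH-1 cells exposed for 48hr to test drugs at 15 concentrations, co-dosed with a five-agent combination of auranofin, camptothecin, doxorubicin, rubitecan and topotecan.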
# [4] = qHTS assay to identify small molecule inhibitors of chordoma cells - UCH-2 (AID 1259356); note: series mostly up to about 46 µM
# [5] = P-glycoprotein substrates identified in KB-8-5-11 adenocarcinoma cell line, qHTS therapeutic library screen (AID 1346987); note: nearly all actives have a fitted effect of over 65% in size; note: potency is the fitted concentration of half-maximal effect
# How it was run: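 P-gp-mediated resistance screen: KB-8-5-11 cells treated 72 h with compounds in dose-response. CellTiter-Glo viability.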
# [6] = target: Atrial natriuretic peptide receptor 1 (Homo sapiens) (UniProt P16066); assay: Natriuretic polypeptide receptor (hNpr1) antagonism - Pilot screen (AID 1347049; calls by dose curve;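 note: agonist-evoked cGMP luminescence read 20 min after hNppA addition; series mostly up to about 58 µM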)
# Atrial natriuretic peptide receptor 1 (Homo sapiens), sequence (P16066 whole entry, looked up): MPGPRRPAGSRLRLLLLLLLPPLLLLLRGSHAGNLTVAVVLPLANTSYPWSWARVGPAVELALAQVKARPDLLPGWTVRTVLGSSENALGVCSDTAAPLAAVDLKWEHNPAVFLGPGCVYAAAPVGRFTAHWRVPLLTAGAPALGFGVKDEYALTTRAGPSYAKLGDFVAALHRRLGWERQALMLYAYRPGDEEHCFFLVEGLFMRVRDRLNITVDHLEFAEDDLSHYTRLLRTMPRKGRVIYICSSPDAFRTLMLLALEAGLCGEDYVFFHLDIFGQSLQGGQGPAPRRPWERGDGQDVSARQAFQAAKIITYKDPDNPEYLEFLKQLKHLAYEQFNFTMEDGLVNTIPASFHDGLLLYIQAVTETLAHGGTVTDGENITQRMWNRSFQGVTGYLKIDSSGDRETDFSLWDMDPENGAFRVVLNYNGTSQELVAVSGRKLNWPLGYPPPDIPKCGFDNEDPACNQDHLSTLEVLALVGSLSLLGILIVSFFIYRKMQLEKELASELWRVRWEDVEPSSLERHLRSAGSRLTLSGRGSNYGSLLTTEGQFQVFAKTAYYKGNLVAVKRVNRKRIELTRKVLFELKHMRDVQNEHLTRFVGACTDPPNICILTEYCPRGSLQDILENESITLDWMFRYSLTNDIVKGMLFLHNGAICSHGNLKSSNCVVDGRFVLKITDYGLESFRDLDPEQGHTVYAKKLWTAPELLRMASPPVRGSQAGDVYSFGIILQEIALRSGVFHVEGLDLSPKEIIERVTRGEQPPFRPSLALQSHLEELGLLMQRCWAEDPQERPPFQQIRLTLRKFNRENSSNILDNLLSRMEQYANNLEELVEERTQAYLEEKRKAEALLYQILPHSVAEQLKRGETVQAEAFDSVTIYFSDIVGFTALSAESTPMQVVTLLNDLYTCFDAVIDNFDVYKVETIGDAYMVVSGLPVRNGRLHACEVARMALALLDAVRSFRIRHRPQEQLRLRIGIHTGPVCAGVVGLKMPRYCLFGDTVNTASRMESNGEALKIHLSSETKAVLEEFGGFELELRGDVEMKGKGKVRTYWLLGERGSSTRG
# How it was run: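 HEK293 cells co-expressing hNpr1 and the GloSensor pGS-40F cGMP luciferase sensor were preloaded with 2% GloSensor reagent for 2 h. Compounds were added for 30 min at room temperature, then cells were stimulated with 0.1 nM hNppA for 20 min before luminescence readout.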
# [7] = target: Atrial natriuretic peptide receptor 2 (Homo sapiens) (UniProt P20594); assay: Natriuretic polypeptide receptor (hNpr2) antagonism - Pilot subtype selectivity assay (AID 1347050; calls by dose curve)
# Atrial natriuretic peptide receptor 2 (Homo sapiens), sequence (P20594 whole entry, looked up): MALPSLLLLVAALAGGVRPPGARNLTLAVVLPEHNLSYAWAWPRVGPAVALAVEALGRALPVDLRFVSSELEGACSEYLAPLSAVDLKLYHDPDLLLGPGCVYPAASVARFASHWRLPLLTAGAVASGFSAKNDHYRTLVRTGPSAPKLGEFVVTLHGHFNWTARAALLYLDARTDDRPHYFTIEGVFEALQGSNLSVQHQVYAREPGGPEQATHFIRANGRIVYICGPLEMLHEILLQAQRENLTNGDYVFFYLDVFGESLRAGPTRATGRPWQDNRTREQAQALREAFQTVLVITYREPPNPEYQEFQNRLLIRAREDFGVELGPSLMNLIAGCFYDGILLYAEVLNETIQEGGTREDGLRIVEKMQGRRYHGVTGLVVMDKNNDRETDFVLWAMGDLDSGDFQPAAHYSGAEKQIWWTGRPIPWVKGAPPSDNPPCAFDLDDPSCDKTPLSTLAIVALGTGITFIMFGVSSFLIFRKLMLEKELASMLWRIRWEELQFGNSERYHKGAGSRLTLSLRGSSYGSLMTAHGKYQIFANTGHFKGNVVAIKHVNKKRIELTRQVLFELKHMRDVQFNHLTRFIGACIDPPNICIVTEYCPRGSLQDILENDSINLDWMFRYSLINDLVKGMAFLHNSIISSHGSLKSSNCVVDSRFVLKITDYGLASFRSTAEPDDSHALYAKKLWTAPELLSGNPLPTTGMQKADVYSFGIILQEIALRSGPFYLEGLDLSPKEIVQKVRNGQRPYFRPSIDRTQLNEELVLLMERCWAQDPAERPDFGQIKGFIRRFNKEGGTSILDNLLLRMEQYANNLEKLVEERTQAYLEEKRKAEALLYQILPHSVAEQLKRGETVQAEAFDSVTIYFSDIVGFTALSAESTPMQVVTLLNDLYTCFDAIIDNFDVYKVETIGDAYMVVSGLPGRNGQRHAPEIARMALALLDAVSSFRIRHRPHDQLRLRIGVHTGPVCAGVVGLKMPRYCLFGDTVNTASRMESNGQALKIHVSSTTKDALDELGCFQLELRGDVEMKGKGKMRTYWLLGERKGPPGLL
# How it was run: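 cGMP-sensor HEK293/hNpr2 cells; 2% GloSensor reagent 2 h RT; compounds 30 min; baseline luminescence read; 1 nM hNppC agonist 20 min RT; final luminescence read by CCD camera. Antagonism = reduced post-agonist signal.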
# [8] = NS1 protein of Zika virus - qHTS assay to identify small molecule inhibitors in human HEK 293 cells (AID 1347053); note: series mostly up to about 46 µM; nearly all actives have a fitted effect of over 55% in size
# How it was run: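 Inhibition of NS1 expression was scored in HEK 293 cells given compound 1 h ahead of MR766 virus (MOI = 0.5). Following 24 h at 37 C, two anti-NS1 antibodies generated a TR-FRET signal, scaled between uninfected and infected controls.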
# [9] = Natriuretic polypeptide receptor (hNpr1) antagonism - Pilot counterscreen GloSensor control cell line (AID 1347045; calls by dose curve; note: series mostly up to about 38 µM)
# How it was run: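 This counterscreen uses HEK293 cells expressing the GIP/pGS-40F cGMP biosensor. Compound-treated cells are challenged with 50 uM sodium nitroprusside, and the luciferase signal is compared before and after stimulation.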
# [10] = target: Tyrosine-protein phosphatase non-receptor type substrate 1 (Homo sapiens) + Leukocyte surface antigen CD47 (Homo sapiens) (UniProt P78324+Q08722); assay: CD47-SIRPalpha protein protein interaction - LANCE assay qHTS validation (AID 1347057; active = well fitted curve in the direction sought with a large enough effect in the signal ratio, with a control signal flat, not every such curve was filed as active; the % refers to the signal ratio; note: series mostly up to about 38 µM)
# Tyrosine-protein phosphatase non-receptor type substrate 1 (Homo sapiens) + Leukocyte surface antigen CD47 (Homo sapiens), sequence (P78324 whole entry, looked up): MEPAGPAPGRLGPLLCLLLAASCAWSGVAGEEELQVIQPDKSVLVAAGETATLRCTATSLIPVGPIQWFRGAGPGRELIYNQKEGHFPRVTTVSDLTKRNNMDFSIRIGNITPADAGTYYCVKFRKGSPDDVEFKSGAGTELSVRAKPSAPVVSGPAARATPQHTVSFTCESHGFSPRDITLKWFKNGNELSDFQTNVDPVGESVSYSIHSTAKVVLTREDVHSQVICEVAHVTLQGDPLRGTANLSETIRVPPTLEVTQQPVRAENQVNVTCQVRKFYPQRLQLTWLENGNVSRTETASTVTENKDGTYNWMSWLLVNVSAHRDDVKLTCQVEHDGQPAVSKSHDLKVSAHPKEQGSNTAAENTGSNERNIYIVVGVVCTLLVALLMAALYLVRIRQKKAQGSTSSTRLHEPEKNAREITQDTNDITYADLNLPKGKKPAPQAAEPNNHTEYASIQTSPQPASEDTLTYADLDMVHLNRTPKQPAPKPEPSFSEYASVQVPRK
# Tyrosine-protein phosphatase non-receptor type substrate 1 (Homo sapiens) + Leukocyte surface antigen CD47 (Homo sapiens), sequence (Q08722 whole entry, looked up): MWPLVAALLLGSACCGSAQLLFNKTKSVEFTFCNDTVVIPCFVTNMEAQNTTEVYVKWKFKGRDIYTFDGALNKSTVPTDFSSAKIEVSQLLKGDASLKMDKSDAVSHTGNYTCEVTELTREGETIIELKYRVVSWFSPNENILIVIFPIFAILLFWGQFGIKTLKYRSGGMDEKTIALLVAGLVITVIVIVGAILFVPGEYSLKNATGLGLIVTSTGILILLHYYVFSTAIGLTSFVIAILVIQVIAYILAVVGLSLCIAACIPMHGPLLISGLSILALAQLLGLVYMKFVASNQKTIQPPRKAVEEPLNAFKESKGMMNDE
# How it was run: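 First, His-tagged CD47 and Eu-labelled anti-His antibody met the compound for 30 min; next, site-specifically biotinylated SIRPalpha was added for 30 min; finally streptavidin-APC was added before reading the TR-FRET ratio.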
Compound,outcome [1],outcome [2],Potency [3],Potency [4],Potency [5],outcome [6],outcome [7],Potency [8],outcome [9],outcome [10]
C[C@]12CC[C@@H]3c4ccc(O)cc4CC[C@H]3[C@@H]1CC[C@@H]2O,inactive,inactive,inactive,inactive,6.51 µM (active),inactive,inactive,inactive,,
O=C(N/N=C/c1ccccc1O)c1ccncc1,inactive,inactive,inactive,inactive,inactive,,,,,
C[C@@H]1C(=O)NC2=Nc3cccc(Cl)c3CN21,inactive,inactive,inactive,inactive,0.82 µM (active),inactive,inactive,inactive,inactive,inactive
CN1CCC(=C2c3ccccc3Sc3ccccc32)CC1,inactive,inactive,inactive,inactive,9.2 µM (active),,,inactive,,
C/C=C/c1ccc(OC)cc1,inactive,inactive,inactive,inactive,inactive,,,inactive,,
CC(=O)O[C@H]1C[C@@H]2CC[C@@H]3[C@H](CC[C@@]4(C)[C@H]3C[C@H]([N+]3(C)CCCCC3)[C@@H]4OC(C)=O)[C@@]2(C)C[C@@H]1[N+]1(C)CCCCC1,inactive,inactive,inactive,inactive,inactive,inactive,inactive,inactive,inactive,inactive
CCCCCCCCCCOCC(O)CN (stereo not given),inactive,inactive,inactive,inactive,inactive,,,,,
COc1cc2c(cc1OC)C(=O)C(CC1CCN(Cc3ccccc3)CC1)C2 (stereo not given),inactive,inactive,inactive,inactive,8.2 µM (active),,,inactive,,
C[C@@H]1CN(CCCn2c3ccccc3c3ccccc32)C[C@H](C)N1,inactive,inactive,inactive,inactive,14.6 µM (active),,,,,
Oc1c(Cl)cc(Cl)cc1Sc1cc(Cl)cc(Cl)c1O,inactive,inactive,inactive,inactive,4.61 µM (active),,,inactive,,
C[n+]1c2cc(N)ccc2cc2ccc(N)cc21 (tested in a mixture with another compound),inactive,inactive,15.8 µM (active),,,,,,,
Cc1ccc(O)c2ncccc12,inactive,inactive,inactive,inactive,inactive,,,inactive,,
C1CCc2nnnn2CC1,inactive,inactive,inactive,inactive,inactive,inactive,inactive,inactive,inactive,inactive
CN(C(=O)CN(CCO)CC(=O)N(C)C(C)(C)Cc1ccccc1)C(C)(C)Cc1ccccc1,inactive,inactive,inactive,inactive,,,,,,
COc1cc(C=C2CCC/C(=C\c3ccc(O)c(OC)c3)C2=O)ccc1O,inactive,inactive,31.6 µM (active),inactive,25.9 µM (active),,,,,
C[C@]12CCC(=O)C=C1[C@@H]1C[C@@H]1[C@H]1[C@@H]3[C@@H]4C[C@@H]4[C@@]4(CCC(=O)O4)[C@@]3(C)CC[C@@H]12,inactive,inactive,inactive,inactive,4.11 µM (active),,,inactive,,
Cc1c(C)n(Cc2ccccc2)c2ccc(C(=O)OCCN(C)C)cc12,inactive,inactive,inactive,inactive,23.1 µM (active),,,inactive,,
O=C(O)c1cc2cc(Cc3cccnc3)ccc2o1,inactive,inactive,inactive,inactive,inactive,inactive,inactive,inactive,inactive,inactive
N[C@@H](Cc1cnc[nH]1)C(=O)O,inactive,inactive,inactive,inactive,inactive,inactive,inactive,inactive,inactive,inactive
Nc1cc(Cl)c(NC2=NCCN2)c(Cl)c1,inactive,inactive,inactive,inactive,inactive,inactive,inactive,inactive,inactive,inactive
CC1(C)CCC(NC(=O)[C@@H](N)CCC(=O)O)CC1,inactive,inactive,inactive,inactive,inactive,inactive,inactive,inactive,,inactive
Cc1cc(N)c2cc(NC(=O)Nc3ccc4nc(C)cc(N)c4c3)ccc2n1,inactive,inactive,inactive,inactive,inactive,,,inactive,,
O=C1CCC(c2ccc(-n3ccnc3)cc2)=NN1,inactive,inactive,inactive,inactive,1.46 µM (active),inactive,inactive,inactive,inactive,inactive
Oc1ccc(Cl)c2cccnc12,inactive,inactive,inactive,inactive,inactive,,,,,
CCCCCC=CCC=CCCCCCCCC(=O)OCC,inactive,inactive,inactive,inactive,inactive,,,inactive,,
CCN(CC)CCOc1ccc(C(O)(Cc2ccc(Cl)cc2)c2ccc(C)cc2)cc1 (stereo not given),inactive,inactive,inactive,,,,,,,
CC(C)N=C(N)/N=C(\N)Nc1ccc(Cl)cc1,inactive,inactive,inactive,inactive,inactive,,,inactive,,
CCCCOc1cc(C(=O)NCCN(CC)CC)c2ccccc2n1,inactive,inactive,inactive,inactive,inactive,,,inactive,,

Compound,outcome [1],outcome [2],Potency [3],Potency [4],Potency [5],outcome [6],outcome [7],Potency [8],outcome [9],outcome [10]
N[C@H](CO)C(=O)O,inactive,inactive,inactive,inactive,inactive,inactive,inactive,inactive,inactive,inactive
CCN1CCN(c2cc3c(cc2F)c(=O)c(C(=O)O)cn3C2CC2)CC1,inactive,inactive,inactive,inactive,inactive,,,inactive,,
CC(C)NC[C@@H](O)COc1cccc2ccccc12,inactive,inactive,inactive,inactive,inactive,,,inactive,,
CC(Cc1ccccc1)(NC(=O)CN)c1ccccc1 (stereo not given),inactive,inactive,inactive,inactive,inactive,,,inactive,,
CCCCCCCCCCCCCCCC[N+](C)(C)CC,inactive,inactive,inactive,,,,,,,
COc1cc(C(=S)N2CCOCC2)cc(OC)c1OC,inactive,inactive,inactive,inactive,inactive,,,inactive,,
C[N+]1(CCCCC[N+]2(C)CCCC2)CCCC1,inactive,inactive,inactive,inactive,inactive,,inactive,inactive,inactive,inactive
CCN(CC)CCNC(=O)COc1ccc(Cl)cc1,inactive,inactive,inactive,inactive,inactive,,,inactive,,
NC(CO)(CO)CO,inactive,inactive,inactive,inactive,inactive,,,inactive,,
CCCCN1CCCC1C(=O)Nc1c(C)cc(C)cc1C (stereo not given),inactive,inactive,inactive,inactive,inactive,,,inactive,,
CC(=O)Oc1ccc2c(c1)CC[C@@H]1[C@@H]2CC[C@]2(C)[C@@H](O)CC[C@@H]12,inactive,inactive,inactive,inactive,5.17 µM (active),,,inactive,,
NC(=O)CC[C@@H]1NC(=O)[C@H](Cc2ccccc2)NC(=O)[C@H](Cc2ccc(O)cc2)NC(=O)CCSSC[C@@H](C(=O)N2CCC[C@H]2C(=O)N[C@@H](CCCN=C(N)N)C(=O)NCC(N)=O)NC(=O)[C@H](CC(N)=O)NC1=O,inactive,inactive,inactive,inactive,,,,inactive,,
C#C[C@]1(O)CC[C@H]2[C@@H]3CCc4cc(OC5CCCC5)ccc4[C@H]3CC[C@@]21C,inactive,inactive,inactive,inactive,,,,inactive,,
CCN(CCCc1ccccc1)CCCc1ccccc1,inactive,inactive,inactive,inactive,,,,inactive,,
c1ccc(-c2ccc(C(c3ccccc3)n3ccnc3)cc2)cc1 (stereo not given),inactive,inactive,inactive,inactive,,,,inactive,,
CCCSS/C(CCO)=C(\C)N(C=O)Cc1cnc(C)nc1N,inactive,inactive,inactive,inactive,inactive,,,inactive,,
Clc1ccc2c(c1)CCc1cccnc1C2=C1CCNCC1,inactive,inactive,inactive,inactive,,,,inactive,,
Cc1c(C)n(CCN(C)C)c2ccc(C(=O)OCCN(C)C)cc12,inactive,inactive,inactive,inactive,,,,inactive,,
CCN1CCC[C@H]1CNC(=O)c1c(OC)ccc(Br)c1OC,inactive,inactive,inactive,inactive,,,,inactive,,
CCOC(=O)n1ccn(C)c1=S,inactive,inactive,inactive,inactive,,,,inactive,,
Cc1c(C(N)=O)cc([N+](=O)[O-])cc1[N+](=O)[O-],inactive,inactive,inactive,inactive,inactive,,,inactive,,
O=C(CCN1CCC(c2ccccc2)C1)c1ccc2c(c1)OCCO2 (stereo not given),inactive,inactive,inactive,inactive,inactive,,,inactive,,
O=C(Nc1ccc(Cl)c(Cl)c1)C1CC1,inactive,inactive,inactive,inactive,,,,inactive,,
O=C(COc1ccc(Cl)cc1)N1CCN(Cc2ccc3c(c2)OCO3)CC1,inactive,inactive,inactive,inactive,,,,inactive,,
OC[C@@H](O)[C@@H](O[C@@H]1O[C@H](CO)[C@H](O)[C@H](O)[C@H]1O)[C@H](O)[C@@H](O)CO,inactive,inactive,inactive,inactive,,,,inactive,,
CCCOC(C(=O)OC1CCN(C)CC1)(c1ccccc1)c1ccccc1,inactive,inactive,inactive,inactive,,,,inactive,,
CCCn1c(=O)[nH]c(=O)c2[nH]cnc21,inactive,inactive,inactive,inactive,,inactive,inactive,inactive,inactive,inactive

# Source: PubChem BioAssay (NCATS)
